Source: PubChem BioAssay (several laboratories)
An excerpt weighted towards active compounds, which were near 4% of everything screened.
Gli-Sufu antag: blocks Gli-Sufu signaling in a luciferase reporter | 340,000 tested, 0.74% active | inhibition, % at 5 µM | Sufu-KO-LIGHT fibroblasts, Gli luciferase reporter luminescence;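 active = inhibition above about 55%, limit read from the data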;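 note: 0% = DMSO-treated cells and 100% = wells with medium but no cells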
Beta cell apopt: beta cell apoptosis inhibition | protection from apoptosis, % (test concentration not listed) | 300,000 tested, 0.8% active | AID 435005 | INS-1E cytokine-induced death, ATP luminescence, 48 h; percent of positive-control rescue, neutral wells zero;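 active = Every replicate reaches about 75%, or at least half do and their mean reaches it too, limit read from the data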;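 note: 0% = cytokine-treated negative control wells and 100% = positive control rescue; higher means more ATP so stronger rescue from cytokine killing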
Jurkat NFkB inh: lowers PMA/ionomycin-induced NF-kB signal in Jurkat cells; PMA/ionomycin-induced NF-kB luciferase reporter, luminescence; inhibition, % at 4 µM; 330,000 tested, 0.53% active; in the data active = inhibition above about 50%
Mdm2-MdmX inh: inhibitors of human Mdm2/MdmX interaction | SaOS-2 split-luciferase Mdm2/MdmX complementation, luminescence | inhibition, % at 8 µM | 330,000 tested, 3% active | AID 485346;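 active = inhibition of at least 50% at 8 µM in the primary screen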
Target sequence (O15151 whole entry, looked up): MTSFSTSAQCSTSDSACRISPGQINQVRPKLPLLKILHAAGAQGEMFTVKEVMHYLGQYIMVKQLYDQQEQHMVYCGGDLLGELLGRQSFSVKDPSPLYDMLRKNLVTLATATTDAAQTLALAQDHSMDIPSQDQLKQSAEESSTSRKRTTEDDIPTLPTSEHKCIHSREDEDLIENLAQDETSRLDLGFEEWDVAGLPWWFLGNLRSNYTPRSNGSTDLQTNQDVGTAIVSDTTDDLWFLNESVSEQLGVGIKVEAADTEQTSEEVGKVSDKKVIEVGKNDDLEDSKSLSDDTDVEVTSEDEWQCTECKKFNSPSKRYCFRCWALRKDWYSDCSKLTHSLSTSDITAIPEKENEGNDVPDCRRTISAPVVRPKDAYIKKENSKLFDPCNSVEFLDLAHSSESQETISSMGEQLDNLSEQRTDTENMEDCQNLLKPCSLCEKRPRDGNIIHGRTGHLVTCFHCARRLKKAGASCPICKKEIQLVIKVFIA
Target sequence (Q00987 whole entry, looked up): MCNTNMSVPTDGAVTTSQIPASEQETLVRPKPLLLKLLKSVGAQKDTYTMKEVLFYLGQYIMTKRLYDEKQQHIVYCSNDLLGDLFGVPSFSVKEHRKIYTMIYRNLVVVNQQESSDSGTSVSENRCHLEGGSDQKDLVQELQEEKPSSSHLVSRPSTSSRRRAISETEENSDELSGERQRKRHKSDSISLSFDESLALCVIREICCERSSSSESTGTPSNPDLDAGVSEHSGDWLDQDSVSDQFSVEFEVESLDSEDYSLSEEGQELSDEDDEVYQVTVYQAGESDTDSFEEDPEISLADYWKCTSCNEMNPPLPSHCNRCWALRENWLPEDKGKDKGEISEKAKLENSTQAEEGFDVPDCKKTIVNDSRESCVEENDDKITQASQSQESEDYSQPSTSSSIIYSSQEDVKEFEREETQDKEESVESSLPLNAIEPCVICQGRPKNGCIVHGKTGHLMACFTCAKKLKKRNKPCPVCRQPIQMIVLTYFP
697 NFkB inh: lowers PMA/ionomycin-induced NF-kB signal in 697 B cells. 697 B-cell NF-kB luciferase reporter, 16 h. inhibition, % at 4 µM. 330,000 tested, 0.33% active. AID 435022; in the data active = inhibition above about 35%
Jurkat NFkB conf: inhibitors of the PMA/ionomycin-induced NF-kB reporter in Jurkat cells, retest; AID 435020; inhibition, % at 4 µM; 2,700 tested, 27% active; shares compounds with Jurkat NFkB inh; Jurkat NF-kB luciferase, 16 h;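 active = inhibition reaching about 45% at 4 µM in either replicate, limit read from the data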;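 note: plate controls were PMA/ionomycin stimulated DMSO wells for no effect and unstimulated DMSO wells for full effect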
697 NFkB conf: inhibitors of the PMA/ionomycin-induced NF-kB reporter in 697 B cells, retest; shares compounds with 697 NFkB inh; 697 B-cell NF-kB luciferase, 16 h; inhibition, % at 4 µM; 2,000 tested, 35% active; in the data active = inhibition mostly above about 28%, no sharp cut-off; inactive = mostly below about 22%
Mdm2-MdmX conf: human Mdm2/MdmX binding inhibition, confirmed | shares compounds with Mdm2-MdmX inh | luminescent assay | inhibition, % at 8 µM | 10,000 tested, 55% active; in the data active = inhibition above about 40%
FLuc counter: full-length luciferase inhibition in Mdm2/MdmX counter-screen. shares compounds with Mdm2-MdmX inh. AID 504607. SaOS-2 full-length luciferase counterscreen, luminescence. 6,200 tested, 77% active. inhibition, % at 8 µM;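 active = mean inhibition at 8 µM reaching about 37%, which flags the compound as non-specific, limit read from the data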;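 note: p53-null SaOS-2 cells with luciferase driven by a doxycycline-inducible promoter; compound on cells about two nights before reading with doxycycline added after day one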
* marks the source's active call; other numbers are inactive results; i = inactive; · = no result given.

SMILES	Gli-Sufu antag	Beta cell apopt	Jurkat NFkB inh	Mdm2-MdmX inh	697 NFkB inh	Jurkat NFkB conf	Mdm2-MdmX conf	FLuc counter	others
Cc1ccc(N=Nc2c(N)nn(-c3ccccc3)c2N)cc1	-82	-5	-5	-126	-318	·	·	·	697 NFkB conf=-81
N#Cc1ccccc1OCC(=O)Nc1cc(S(=O)(=O)N2CCCCC2)ccc1N1CCOCC1	12	·	·	·	·	·	·	·
Cc1cc(C)nc(/N=C(\N)Nc2ccc(OCc3ccccc3)cc2)n1	23	45	51*	54*	-53	32	35	·
CC(C)Cn1c(N)c(C(=O)CSc2ccc3c(c2)OCCO3)c(=O)n(C)c1=O	64*	94*	54*	52*	39*	47	55*	41*	697 NFkB conf=-5
C=C1C(=O)[C@@]23[C@H](O)C[C@@H]4C(C)(C)CC[C@H](O)[C@@]4(C)[C@@H]2CC[C@@H]1[C@H]3O	80*	99*	71*	97*	-99	37	100*	48*
Cc1cc(C)nc(/N=C(\N)Nc2cccc(OCc3ccccc3)c2)n1	19	-28	70*	73*	-40	22	50*	66*
O=C(Cc1cccs1)Nc1nc2c(s1)CCCC2	-62	1	-152	56*	i	-60	47*	90*	697 NFkB conf=i
CC(=C\c1ccccc1)/C=C1/SC(=S)N(CCCC(=O)O)C1=O	5	1	10	-5	-12	·	·	·
O=C(Nc1cc(C(F)(F)F)ccc1-n1cncn1)c1cn2ccccc2n1	-9	0	6	-26	-4	·	·	·
COc1ccc(C(=O)NNC(=S)Nc2ccccc2)cc1	-9	-1	-173	-144	-152	-116	·	·
FC(F)(F)c1nnc2c(Sc3ccccc3)nc3ccc(Cl)cc3n12	19	96*	85*	97*	67*	-17	99*	21	697 NFkB conf=14
Cc1ccc(NC(=O)c2sc3ccccc3c2Cl)nc1	-64	-2	-56	-59	-311	·	·	·	697 NFkB conf=-275
Cc1cc(NC(=O)CSc2nnc(-c3ccccc3)c(-c3ccccc3)n2)no1	-3	-6	60*	53*	4	13	56*	47*
CCN1/C(=C/c2ccc3cc(C)ccc3[n+]2CC)Sc2ccc3sccc3c21	87*	140*	92*	101*	-13	64*	87*	17
COc1ccc(-c2coc3cc4oc(=O)cc(-c5ccccc5)c4cc23)cc1F	14	20	67*	84*	-10	29	58*	55*
COc1cc(-c2noc(C)c2/C=C/c2cccc([N+](=O)[O-])c2)cc(OC)c1OC	26	25	62*	79*	-3	51*	75*	84*
c1ccc(-c2cn3c4c(sc3n2)CCCC4)cc1	-95	17	-8	33	-336	·	·	·	697 NFkB conf=-383
Cc1c(NC(=O)c2cccc(NC(=O)Cc3ccccc3F)c2)c(=O)n(-c2ccccc2)n1C	-4	-1	12	-7	11	·	·	·
CC(C)(C)c1cc(N2CCOCC2)n2ncc(-c3ccc(Cl)cc3)c2n1	-21	2	-16	28	-11	·	·	·
COc1cc2cc(CCCOC(=O)CCC(=O)O)oc(=O)c2cc1OC	-17	3	-1	-13	-7	·	·	·
CNC(=O)COC(=O)/C=C/c1cccc(F)c1	2	-1	5	5	17	·	·	·
COc1ccc2c(Cn3cnc4cc([N+](=O)[O-])ccc4c3=O)cc(=O)oc2c1	-23	2	70*	60*	15	11	73*	20
Cc1cc(N2CCN(Cc3cn(C)nc3-c3cccc(Cl)c3)CC2)cc(C)n1	10	3	62*	61*	-23	5	62*	43*
c1ccc(-c2ccc(-c3nc(-c4ccccn4)no3)cc2)cc1	81*	70	77*	97*	39*	81*	89*	23	697 NFkB conf=36*
CCCOc1ccc(/C=N/Nc2ccccn2)cc1OC	34	-5	-172	-132	-120	-29	·	·
SMILES	Gli-Sufu antag	Beta cell apopt	Jurkat NFkB inh	Mdm2-MdmX inh	697 NFkB inh	Jurkat NFkB conf	Mdm2-MdmX conf	FLuc counter	others
CCCC(=Nc1ccccc1OC)C1=C(O)CC(c2ccccc2)CC1=O (configuration not stated)	-18	-1	14	-11	7	·	·	·
O=C1CC(c2cc(Br)ccc2F)c2cc3c(cc2N1)CCC3 (configuration not stated)	37	40	73*	66*	8	48*	56*	95*
CC(C)(C)c1ccc(C(=O)O/N=C(\N)c2ccccc2)cc1	89*	1	71*	97*	0	85*	88*	23
CCCN(Cc1ccccc1)C(=S)Nc1ccc(SC(F)F)cc1	0	·	·	·	·	·	·	·
C[C@@]12C(=O)Nc3cc(Cl)ccc3C(=O)N1[C@H]1c3ccccc3OC[C@@H]1[C@@H]2c1ccccc1	3	8	25	22	11	·	·	·
O=C(CSc1ccc(-c2cccnc2)nn1)Nc1ccc(F)cc1	7	-4	-5	20	2	·	·	·
Cc1ccc(NC(=O)c2cc3ccccc3o2)nc1	-120	-9	-170	-119	-197	-107	·	·
O=C(NC1CCCC1)C1CCN(C(=O)c2ccc(Cl)cc2Cl)CC1	-2	2	-1	3	4	·	·	·
COc1ccc(S(=O)(=O)N2CCCC2CNC(=O)C(=O)NCCc2ccccc2)cc1 (configuration not stated)	-6	11	54*	60*	-32	29	67*	64*
Cc1ccc(NC(=S)NNC(=S)Nc2ccc(C)cc2C)cc1	17	-4	66*	71*	-7	-18	52*	94*
